Results taken from PubChem BioAssay (NCI).
The panel holds about 83,000 compounds, 20% with a hit somewhere; the sample as a whole holds those more often.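 Single-concentration screen, 48 h exposure, 96-well plates. Endpoint: percent growth. Below 10 = active.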 Unmarked numbers belong to inactive results. Active and inactive are the calls of the source.

What was measured:
Assay in all cases: NCI-60 one-dose screen, 48 h (100 = growth as untreated, 0 = no growth, -100 = all killed)
Conditions in all cases: 10 µM unless noted
NCI-H23 lung = tested on: NCI-H23 lung
NCI-H226 lung = tested on: NCI-H226 lung
NCI-H322M lung = tested on: NCI-H322M lung
HOP-62 NSCLC = tested on: HOP-62 NSCLC
NCI-H460 lung = tested on: NCI-H460 lung
HOP-92 NSCLC = tested on: HOP-92 NSCLC
NCI-H522 lung = tested on: NCI-H522 lung
A549/ATCC NSCLC = tested on: A549/ATCC NSCLC
786-0 renal = tested on: 786-0 renal
COLO 205 colon = tested on: COLO 205 colon
DU-145 prostate = tested on: DU-145 prostate
K-562 leukemia = tested on: K-562 leukemia
MALME-3M melanoma = tested on: MALME-3M melanoma
MDA-MB-231 breast = tested on: MDA-MB-231 breast
RXF 393 renal = tested on: RXF 393 renal
SF-268 CNS = tested on: SF-268 CNS
SF-295 CNS = tested on: SF-295 CNS
SF-539 CNS = tested on: SF-539 CNS
UACC-257 melanoma = tested on: UACC-257 melanoma
M14 melanoma = tested on: M14 melanoma

| Structure (SMILES) | growth (NCI-H23 lung) | growth (NCI-H226 lung) | growth (NCI-H322M lung) | growth (HOP-62 NSCLC) | growth (NCI-H460 lung) | growth (HOP-92 NSCLC) | growth (NCI-H522 lung) | growth (A549/ATCC NSCLC) | growth (786-0 renal) | growth (COLO 205 colon) | growth (DU-145 prostate) | growth (K-562 leukemia) | growth (MALME-3M melanoma) | growth (MDA-MB-231 breast) | growth (RXF 393 renal) | growth (SF-268 CNS) | growth (SF-295 CNS) | growth (SF-539 CNS) | growth (UACC-257 melanoma) | growth (M14 melanoma) |
| --- | --- | --- | --- | --- | --- | --- | --- | --- | --- | --- | --- | --- | --- | --- | --- | --- | --- | --- | --- | --- |
| CSCCC(NC(=O)c1ccccc1)C(=O)N/N=C1\S/C(=C/c2ccc(Cl)cc2)C(=O)N1C (stereo not given) | 90% | 86.9% | 90.4% | 33.9% | 95.9% | 70.8% | 80.7% | 79.9% | 91.4% | 101% | 75.1% | 41.6% | 83.3% | 75.6% | 75.5% | 74.1% | 75.2% | 93.5% | 89.8% | 86.6% |
| CC(O)c1ncc(/C=C2\SC(=S)N(Cc3ccccc3)C2=O)s1 (stereo not given) | 103% | 97.2% | 100% | 104% | 104% | 73.4% | 5.34% (active) | 105% | 87.3% | 96.2% | 89.2% | 87.9% | 93.2% | 94% | 102% | 89.8% | 102% | 85% | 96.2% | 93.8% |
| COc1ccc2nc3ccccc3c(NCc3ccc(F)cc3)c2c1 | 14% | 30% | 22.6% | 28.2% | 5.47% (active) | -11.3% (active) | 18.2% | 19.7% | 6.83% (active) | -54.4% (active) | 16.5% | 1.95% (active) | -5.2% (active) | 16.7% | -18.9% (active) | 34.6% | 14.4% | 3.85% (active) | -11.1% (active) | 15.3% |
| COc1ccc(/C=C/C(=O)c2ccc(NC(=O)CSc3nnc(-c4cc(-c5ccccc5)nc5ccccc45)n3-c3ccccc3)cc2)cc1 | 93.2% | 102% | 99.6% | 97.3% | 107% | 84.9% | 83.9% | 97.9% | 95.4% | 110% | 94.9% | 88.8% | 98% | 87.3% | 103% | 98.3% | 103% | 97.8% | 105% | 99% |
| COc1ccc2[nH]cc(-c3nc(-c4cn(C)c5ccncc45)cs3)c2c1 | 93.9% | 106% | 90.9% | 95.4% | -51% (active) | 98.2% | 65.4% | 6.03% (active) | 79% | 96.2% | 2.58% (active) | -26.3% (active) | 86.9% | -61.7% (active) | -86.8% (active) | 87.1% | 76.3% | -70.6% (active) | 92.7% | -88.7% (active) |
| COc1cccc2c(N=NC(=O)c3ccc(S(N)(=O)=O)cc3)c(O)[nH]c12 | 99.4% | 95.8% | 99.7% | 102% | 104% | 118% | 87.1% | 95.5% | 95.6% | 109% | 115% | 98.5% | 103% | 102% | 106% | 106% | 102% | 102% | 107% | 102% |
| COc1ccc(C2=NN(C(C)=O)C(c3ccc(Oc4ccnc5cc(Cl)ccc45)c(OC)c3)C2)cc1 (stereo not given) | 65.9% | -0.374% (active) | 26.7% | 27.6% | 30.7% | -1.54% (active) | 46.8% | 44.6% | 23.9% | 47.7% | 59.8% | 68.6% | 52.8% | 41.9% | 23% | 76% | 49.5% | 2.73% (active) | 70.5% | 71.8% |
| COc1ccc2c(c1)c(-c1nonc1-c1c[nH]c3ccc(Br)cc13)cn2C | 55.6% | 84.6% | 55.8% | 29.6% | 23.7% | 75.6% | 11.3% | 28.1% | 58.6% | 23.9% | 61.2% | 11.5% | 46.3% | 43.4% | 67% | 48.3% | 40.2% | 56.6% | 64.7% | 20.8% |
| O=C(CCCCCCN1CC(=O)N2[C@@H](C3CCCCC3)c3[nH]c4ccccc4c3C[C@H]2C1=O)NO | 72.2% | 97.1% | 79% | 65.9% | 61.1% | 59.1% | 39.9% | 86.5% | 88% | 62.9% | 80% | 31.1% | 37.5% | 82.9% | 65.2% | 106% | 89.2% | 69.3% | 54.1% | 63.8% |
| COc1ccc2nc3cc(Cl)ccc3c(NCCN)c2c1 | -33.6% (active) | 31.8% | -46% (active) | -85.8% (active) | -71.4% (active) | 70.7% | -56.6% (active) | -84.5% (active) | -88.9% (active) | -83.2% (active) | -94.1% (active) | -64.6% (active) | -71% (active) | -71.6% (active) | -85.9% (active) | -53.7% (active) | -92.3% (active) | -72% (active) | 101% | -74.7% (active) |
| CCN(CC)CCCC(C)Nc1ccc2cc(OC)ccc2n1 (stereo not given) | 107% | 107% | 94.7% | 91.4% | 108% | 91.5% | 99.1% | 85.4% | 98.9% | 107% | 99.9% | 131% | 114% | 104% | 112% | 91.2% | 97.4% | 100% | 94.7% | 99.3% |
| CCOC(=O)c1n[nH]n2c1nc(=O)c1cnn(C)c12 | 96.5% | 98.1% | 99.4% | 103% | 103% | 103% | 91% | 86.7% | 106% | 111% | 98.5% | 93% | 101% | 113% | 109% | 96.1% | 108% | 103% | 86.4% | 102% |
| N#Cc1nc2c(S(=O)(=O)c3ccccc3)c(N)n(Cc3cccnc3)c2nc1C#N | 88.5% | 97.7% | 91.7% | -8.31% (active) | 113% | -14.8% (active) | 46.8% | 90.1% | 106% | 92.3% | 90.6% | 51.6% | 78.1% | 84.7% | 59.7% | 52.2% | 92.7% | 58.7% | 80.3% | 142% |
| COc1ccc(-c2oc(=O)ccc2-c2cc(OC)c(OC)c(OC)c2)cc1O | 49% | 64.1% | 41.6% | -15.8% (active) | 4.04% (active) | 103% | -0.118% (active) | 26% | 20.5% | 45.2% | 6.81% (active) | -9.26% (active) | 37.8% | 38.6% | -38.7% (active) | 24.9% | -17.8% (active) | -13.7% (active) | 47.3% | -62.5% (active) |
| Cc1ccc(Nc2nc(-c3ccc(F)cc3)c(C#N)c(=O)n2C)cc1 | 66.7% | 64% | 74.8% | 50.9% | 84.5% | 0.0271% (active) | 49.7% | 61.7% | 67.5% | 66.8% | 72.7% | 97.6% | 45.8% | 23.4% | 50.2% | 66.5% | 79.1% | 64.8% | 74.5% | 77.9% |
| O=C1/C(=C/c2ccc(Br)cc2)COc2ccc(O)c(O)c21 | 18.3% | 71% | 30.7% | -24.5% (active) | 12% | -33.4% (active) | -70.4% (active) | 20.6% | -70.4% (active) | 15.4% | 6.06% (active) | 5.3% (active) | -17.2% (active) | -4.69% (active) | -49.2% (active) | -36.7% (active) | 57.6% | -94.2% (active) | 9.86% (active) | 9.59% (active) |
